# In PubChem BioAssay (NCI):
# This is part of a sample that, as a whole, favours compounds with a hit. Of some 83,000 tested, about 20% had one in any assay.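 Assay: single dose, 48 h. Readout: percent growth (0 = no net growth; negative = cell death). Active: <10.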 Unmarked numbers belong to inactive results. Activity calls are given as the source filed them.
# System: CCRF-CEM leukemia
# Experiment: NCI-60 one-dose screen, 48 h (100 = growth as untreated, 0 = no growth, -100 = all killed)
# Details: 10 µM unless noted
# Protocol: Growth inhibition of the CCRF-CEM human tumor cell line is measured as a screen for anti-cancer activity. Cells are grown in 96 well plates and exposed to the test compound for 48 hours. Compounds are tested at a single concentration, which is 10^-5 M for most compounds. The reported endpoint is percent growth (GI% or GIPRCNT), where numbers from 0 - 100% represent growth inhibition, and numbers from -100% - 0 represent cell death. For example, a value of 40 represents 60% growth inhibition. A value of 0 means no net growth occurred over the course of the experiment. A value of -40 indicates 40% of cells at the beginning of the experiment died by the end of the experiment. A value of -100 means all cells are dead at the end of the experiment.
# NCI-60 Human Tumor Cell Lines Screen was performed using the standard one-dose NCI protocol, which is described in more detail at https://dtp.cancer.gov/discovery_development/nci-60/default.htm.
# Compounds with GIPRCNT values below 10 were considered active. Activity score was based on GIPRCNT using the following formula: […]
# Score is 0 for GIPRCNT values of 100 or above, 50 for GIPRCNT values of 0, and 100 for GIPRCNT values of -100.
row,SMILES,growth
1,O=C(/C=C/C12c3ccccc3C(c3ccccc31)C1C(=O)NC(=O)C12)c1ccc(Cl)cc1Cl (stereo not given),-8.25% (active)
2,CCCCO[C@@H]1C=C2[C@H]3CC(C)(C)C(=O)C[C@]3(C(=O)O[C@@H]3O[C@H](CO[C@@H]4O[C@H](CO)[C@@H](OC5OC(C)C(O)C(O)C5O)[C@H](O)[C@H]4O)[C@@H](O)[C@H](O)[C@H]3O)CC[C@@]2(C)[C@]2(C)CC[C@H]3C(C)(C)C(=O)CC[C@]3(C)[C@@H]12 (stereo not given in full),43.3%
3,CN(C)c1ccc(/C=C2\C=C(c3nc4ccccc4s3)OC2=O)cc1,99%
4,c1cc(OCCCCCOc2cccc(-c3nc4ccccc4[nH]3)c2)cc(-c2nc3ccccc3[nH]2)c1,-18.9% (active)
5,C[C@H](c1nc2ccc(C#N)cc2[nH]1)[C@H]1CC[C@H]2[C@@H]3CCC4=CC(=O)CC[C@]4(C)[C@H]3CC[C@]12C,46.5%
6,Nc1nc(C(=O)N/N=C/c2ccc(F)cc2)nn1-c1ccc(S(N)(=O)=O)cc1,112%
7,Cc1c2ccccc2nc2cc3c(cc12)[C@H]1CC[C@]2(C)C(=O)CC[C@H]2[C@@H]1CC3,97.4%
8,CCn1cc(Cc2cc(C(=O)Nc3cc4cc(OC)c(OC)cc4c(C)n3)ccc2Cl)cn1,22.4%
9,C#CCOc1ccc2nc(CCl)c(Cl)c(Nc3cccc(C(F)(F)F)c3)c2c1,20.9%
10,COc1ccc(Nc2ncc(C#N)c(NCCCNC(=O)C3CCC3)n2)cc1,45.5%
11,Nc1nc2ccccc2c2c(=O)c3cc(Cl)ccc3sc12,101%
12,Clc1cccc(C2Cc3cnccc3-c3[nH]c4ccncc4c32)c1 (stereo not given),49.7%
13,CNC(=O)NCC1OC(n2cnc3c(NC(=O)Nc4ccccc4)ncnc32)C2OC(=O)CC12 (stereo not given),94.1%
14,O=C(O)CC(C(=O)O)/C(=C\c1ccccc1)c1ccccc1 (stereo not given),94.6%
15,COc1ccc(-c2cc(-c3cccnc3)nc3sc4c(N)c(C(C)=O)c(-c5ccccc5)nc4c23)cc1OC,70.5%
16,O=S(O)c1cc(Cl)cc(Cl)c1OCc1ccccc1,102%
17,Cc1ccc(S(=O)(=O)OCC#CCOS(=O)(=O)c2ccc(C)cc2)cc1,7.43% (active)
18,COc1ccc2c(O)c(/C=C3\N=Nc4ncccc43)oc2c1C[C@@H]1CCNC[C@H]1F,-17.4% (active)
19,COC(=O)c1sccc1-c1cc(O)c(C(=O)Nc2ccccc2)s1,101%
20,CC(=O)Nc1sc2c(c1-c1nc3ccccc3s1)CNC2,22.6%

row,SMILES,growth
1,Oc1c(I)cc(I)cc1CN(Cc1ccccn1)Cc1ccccn1,9.21% (active)
2,C=C(C)[C@@H]1CC[C@]2(C)[C@H](C=CC3=C4C[C@@](C)(CO)CC[C@]4(C)CC[C@]32C)[C@@]1(C)CCCN,0.791% (active)
3,CC1SC(c2ccccc2O)N(NC(=O)CCC(=O)c2nc3ncccc3[nH]2)C1=O (stereo not given),116%
4,O=[N+]([O-])c1ccccc1Sc1ccccc1[N+](=O)[O-],107%
5,CC1(/C=C/c2ccc(-c3ccccc3)cc2)CCn2cnc3ncnc(c32)N1O (stereo not given),11.8%
6,COc1ccc(NC(=O)c2ccc(Nc3ncnc4c3cnn4-c3cccc(F)c3)cc2)cc1,97.2%
7,Cc1ccc(-c2nc(SCC(=O)N3CCN(c4cc5c(cc4F)c(=O)c(C(=O)O)cn5C4CC4)CC3)nc(Cl)c2C#N)cc1,106%
8,COc1ccc(-c2cn(Cc3cc4ccccc4s3)nn2)cc1OCCN1CCCCC1,62.2%
9,COc1ccc2cc(-c3nc4ccc(C)cn4c3NCc3ccco3)c(=O)[nH]c2c1,62.3%
10,Cc1[nH]n(-c2cccc(Cl)c2)c(=O)c1/C=C1\C=c2ccccc2=CC1=O,36.3%
11,O=C1CCCC1[n+]1ccccc1 (stereo not given),105%
12,CCOC(=O)/C(=C(/C)NCC(C)C)c1cc(O)c(O)c2c(C)cc(=O)[nH]c12,11.2%
13,CCCC(=O)NC(c1ccc2c(c1)OCO2)c1cc(Cl)c2cccnc2c1O (stereo not given),13.2%
14,CC(C)(C)c1ccc(S(=O)(=O)Oc2ccc(-c3sc4cc(OS(=O)(=O)c5ccc(C(C)(C)C)cc5)ccc4c3C(=O)c3ccc(OCCN4CCCCC4)cc3)cc2)cc1,93.4%
15,COC(=O)c1nc(-c2ccccc2)oc1S(=O)(=O)N1CCCC(C)C1 (stereo not given),1.21% (active)
16,CS(=O)(=O)Nc1cc(-c2ccc3ncnc(Nc4ccc(F)c(Cl)c4)c3c2)ccc1Cl,30.2%
17,C#Cc1cccc(Nc2ncnc3cc(NC(=O)CCl)ccc23)c1,-19.4% (active)
18,c1cc(OCCN2CCCCCC2)ccc1CNc1ccc2nc(CCC3CCCCC3)[nH]c2c1,29.5%
19,CNC(=O)c1cc(Oc2ccc3c(c2)sc2nc(-c4ccc(Cl)c(C(F)(F)F)c4)cn23)ccn1,47.4%
20,Nc1nc(N(Cc2ccccc2)c2ccccc2)c2cn[nH]c2n1,92.6%
